Consider 40 molecules from PubChem BioAssay.

Active and inactive are the calls of the source.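 Rule for the calls, unless noted: active = inhibition above 20% together with a positive visual image hit; inconclusive = visual image hit but inhibition not above 20%; inactive = no visual image hit.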

The first assay in a line: inhibitors of TNFa-induced NFkB p65 translocation, primary screen, imaging, HUVEC, MLSMR starter and 10KST1 sets (AID 438).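 For inhibition: signal is the nuclear over cytoplasmic p65 intensity ratio per well.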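 Note: compound added about 3h40 before a 20 min TNFalpha stimulation.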 The settings on record: HUVEC TNFa-induced p65 nuclear translocation; cell count: measured here: nuclei count (cytotoxicity indicator), at 2.08 µM; inhibition: at 2 µM, stronger effect = higher value, 0% TNFa-plus-vehicle, 100% no-TNFa wells.
As to `O=C1CCCC(O)=C1C=Nc1ccc2c(c1)oc1ccccc12`, the cell count was 403 and the inhibition – broadly, the change of the read-out against control, counted positive when it falls – was 1.7% (inactive).

Regarding `CCOC(=O)c1ccc(N(CC(=O)NC2CCCC2)C(=O)CNC(=O)c2ccco2)cc1`, the inhibition was -7.8% (inactive) and the cell count came to 626.

As to `COc1cc(NS(=O)(=O)N2CCCC2)cc(OC)c1OC`, the cell count turned out to be 712 and the inhibition was 0.7% (inactive).

On to `CCOc1ccc(N2CC(C(=O)NCCc3ccc(OC)c(OC)c3)CC2=O)cc1` (stereo not given), for which the cell count was found to be 458 and the inhibition is -3.8% (inactive).

For the molecule `Cn1c(=O)c(C(=O)Nc2cccnc2)c(O)c2ccccc21`, the inhibition was 5.5% (inactive) and the cell count came to 632.

As for `COCCNC(=O)C(c1ccc(C)o1)N(Cc1ccc(OC)cc1)C(=O)Cn1nnc2ccccc21` (stereo not given), the cell count was found to be 249 and the inhibition is 7% (inactive).

Regarding `O=C(c1cc2cc(Cl)cc(Cl)c2oc1=O)N1CCOCC1`, the inhibition is 13.1% (inactive) and the cell count turned out to be 275.

`COc1ccc2nc(N3CCC(C)CC3)c(C#N)cc2c1`: the inhibition is 7.3% (inactive) and the cell count is 380.

For the molecule `C/C(=C\c1ccco1)C1C(C#N)=C(N)OC2=C1C(=O)CC(C)(C)C2` (stereo not given), the inhibition was -9.1% (inactive) and the cell count is 595.

Turning to `CCOC(=O)c1c(C)[nH]c(C)c1C(=O)COC(=O)CNC(=O)c1ccc(OCC)cc1`, the inhibition was -2.2% (inactive) and the cell count was 708.

In the case of `CCCCNC(=O)Cn1c(=O)n(C)c2ccccc21`, the cell count was 600 and the inhibition is 6.9% (inactive).

On to `c1ccc(OCc2nc3ccccc3[nH]2)cc1`, for which the cell count stood at 443 and the inhibition was -6.5% (inactive).

`O=C(CSc1nc2ccccc2s1)N1CCN(C(=O)c2ccco2)CC1`: the cell count was 394 and the inhibition was 0.5% (inactive).

`CCCSc1nc(N)c(C#N)c(-c2ccc(C)cc2)c1C#N`: the cell count was found to be 683 and the inhibition was 10.1% (inactive).

As to `CN(C(=O)Cn1c(=O)n(CCCCC(=O)NC2CCCC2)c(=O)c2ccccc21)C1CCCCC1`, the inhibition is -1.2% (inactive) and the cell count amounted to 347.

As for `CC1(C)CNC(=O)CC(C)(C)N1O`, the inhibition is 4% (inactive) and the cell count came out at 379.

As for `COc1ccc(Cl)cc1Nc1nc(NCCO)nc(N2CCCC2)n1`, the inhibition was -4.3% (inactive) and the cell count was determined as 390.

Regarding `CCOC(=O)c1ccc(S(=O)(=O)Nc2cc(C(C)(C)C)no2)cc1`, the inhibition is -10.3% (inactive) and the cell count turned out to be 551.

Regarding `CCCCCCn1c(SCC(=O)OC)nc2c1c(=O)[nH]c(=O)n2C`, the inhibition was -5.9% (inactive) and the cell count is 502.

For `COc1ccc(CCNC(=O)CSCc2n[nH]c(=O)[nH]2)cc1OC`, the inhibition was 1.6% (inactive) and the cell count is 330.

As for `COc1ccc(-c2nc3c(c(SCC(=O)N4CCOCC4)n2)COC(C)(C)C3)cc1`, the cell count is 510 and the inhibition is 23.4% (active).

Consider `CN1CCN(CC(=O)N2c3ccccc3C(C)(c3ccccc3)CC2(C)C)CC1` (stereo not given), for which the cell count was determined as 352 and the inhibition was 2.9% (inactive).

For `CCN(CC)CCOc1cccc(C(C)C)c1`, the inhibition was -5.3% (inactive) and the cell count was determined as 657.

On to `O=C(CN1C(=O)CC(c2ccco2)Sc2ccccc21)Nc1ccccc1F` (stereo not given), for which the inhibition is -2.9% (inactive) and the cell count amounted to 551.

Take `COCCN(CC(=O)NCc1ccccc1)C(=O)CCC(=O)Nc1ccccn1`: the cell count came out at 663 and the inhibition was -4.4% (inactive).

With `CCCCc1cc(=O)oc2cc(OCC(=O)N(CC)CC)c(Cl)cc12`, the inhibition is 0% (inactive) and the cell count was 586.

Consider `CC(=O)Nc1cccc(NC(=O)c2oc3ccccc3c2C)c1`, for which the inhibition was -0.2% (inactive) and the cell count was determined as 343.

Take `CCN(CC)CCCn1c(=S)[nH]c2cc(Cl)ccc2c1=O`: the inhibition is -0.2% (inactive) and the cell count turned out to be 353.

`CCn1c(SCC(=O)c2ccc(OC)cc2)nnc1C(C)NC(=O)c1ccc(OC)cc1` (stereo not given): the cell count is 449 and the inhibition is -1.8% (inactive).

With `CCCCOC(=O)CN1C(=O)c2ccc(C(=O)OCCCC)cc2C1=O`, the inhibition was -4.1% (inactive) and the cell count stood at 619.

Turning to `CC(C)CCNC(=O)C(c1cccs1)N(CC1CCCO1)C(=O)Cn1nnc2ccccc21` (stereo not given), the cell count was determined as 642 and the inhibition is 8.8% (inactive).

Turning to `O=C(CNC(=O)c1ccccc1C(=O)O)c1ccccc1`, the inhibition was 1.8% (inactive) and the cell count worked out at 653.

As to `CS(=O)(=O)N1CCCC(C(=O)N2CCOCC2)C1` (stereo not given), the inhibition is 1.2% (inactive) and the cell count came out at 683.

Take `Cc1ccc(NC(=O)C2CCCN2S(=O)(=O)c2cccc3cccnc23)cc1F` (stereo not given): the cell count turned out to be 577 and the inhibition is -1.1% (inactive).

For the molecule `Cc1cc(C(=O)NCCCN2CCOCC2)n(-c2ccccc2)n1`, the inhibition is 3.3% (inactive) and the cell count was 624.

Regarding `CCc1nn(CC(=O)N2CCN(Cc3ccc4c(c3)OCO4)CC2)c(=O)c2cc3occc3n12`, the cell count was 341 and the inhibition is 1.7% (inactive).

As for `Cc1ccc2c(c1)nnn2C1CCN(C(=O)NC23CC4CC(CC(C4)C2)C3)CC1`, the cell count turned out to be 471 and the inhibition is -9.4% (inactive).

Turning to `CCN(CC)CCOC(=O)c1c(C)oc2ccc(O)cc12`, the cell count is 418 and the inhibition was 11.9% (inactive).

As for `Cc1onc(-c2ccccc2Cl)c1C(=O)NCc1cccnc1`, the cell count was found to be 700 and the inhibition is 1% (inactive).

For `COc1cccc(NC(=O)c2ccco2)c1`, the cell count came to 596 and the inhibition is 5.6% (inactive).

A further assay can be described thus: reduction of polyQ htt aggregates in cells – imaging, exon1htt(103Q)mCFP cells, high-content imaging, primary screen (AID 483;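 active = visual image review flags a hit and inhibition of aggregation exceeds 20%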;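 note: compound exposure lasted 3 days before fixation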;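 for nuclei count: percent of the per-plate median nuclei count of sample wells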). To be noted: exon1htt(103Q)mCFP cell line, aggregate imaging, at 2 µM; inhibition of aggregation: stronger effect = higher value; nuclei count: measured here: cell count, toxicity.
Regarding `O=C1CCCC(O)=C1C=Nc1ccc2c(c1)oc1ccccc12`, the nuclei count came out at 95.2% and the inhibition of aggregation is -0.4% (inactive).

For `CCOC(=O)c1ccc(N(CC(=O)NC2CCCC2)C(=O)CNC(=O)c2ccco2)cc1`, the nuclei count worked out at 79.3% and the inhibition of aggregation is 5.5% (inactive).

With `COc1cc(NS(=O)(=O)N2CCCC2)cc(OC)c1OC`, the inhibition of aggregation is 9% (inactive) and the nuclei count was 95.3%.

For the molecule `CCOc1ccc(N2CC(C(=O)NCCc3ccc(OC)c(OC)c3)CC2=O)cc1` (stereo not given), the inhibition of aggregation was -9.6% (inactive) and the nuclei count came out at 112%.

For `Cn1c(=O)c(C(=O)Nc2cccnc2)c(O)c2ccccc21`, the inhibition of aggregation was 0.5% (inactive) and the nuclei count amounted to 128%.

For the molecule `COCCNC(=O)C(c1ccc(C)o1)N(Cc1ccc(OC)cc1)C(=O)Cn1nnc2ccccc21` (stereo not given), the nuclei count is 93.1% and the inhibition of aggregation was -3.6% (inactive).

Consider `O=C(c1cc2cc(Cl)cc(Cl)c2oc1=O)N1CCOCC1`, for which the nuclei count worked out at 87.4% and the inhibition of aggregation was -12% (inactive).

Regarding `COc1ccc2nc(N3CCC(C)CC3)c(C#N)cc2c1`, the inhibition of aggregation was -10.6% (inactive) and the nuclei count amounted to 108%.

For `C/C(=C\c1ccco1)C1C(C#N)=C(N)OC2=C1C(=O)CC(C)(C)C2` (stereo not given), the nuclei count worked out at 96.3% and the inhibition of aggregation is 11.6% (inactive).

Consider `CCOC(=O)c1c(C)[nH]c(C)c1C(=O)COC(=O)CNC(=O)c1ccc(OCC)cc1`, for which the inhibition of aggregation is 5.2% (inactive) and the nuclei count was 63.7%.

On to `CCCCNC(=O)Cn1c(=O)n(C)c2ccccc21`, for which the nuclei count is 111% and the inhibition of aggregation was -14.7% (inactive).

`c1ccc(OCc2nc3ccccc3[nH]2)cc1`: the nuclei count stood at 75.8% and the inhibition of aggregation is 9.8% (inactive).

Take `O=C(CSc1nc2ccccc2s1)N1CCN(C(=O)c2ccco2)CC1`: the inhibition of aggregation is 10% (inactive) and the nuclei count is 104%.

`CCCSc1nc(N)c(C#N)c(-c2ccc(C)cc2)c1C#N`: the inhibition of aggregation was -10.3% (inactive) and the nuclei count was 104%.

For the molecule `CN(C(=O)Cn1c(=O)n(CCCCC(=O)NC2CCCC2)c(=O)c2ccccc21)C1CCCCC1`, the inhibition of aggregation was -6.6% (inactive) and the nuclei count was 107%.

Turning to `CC1(C)CNC(=O)CC(C)(C)N1O`, the inhibition of aggregation was 7.9% (inactive) and the nuclei count is 89.4%.

Consider `COc1ccc(Cl)cc1Nc1nc(NCCO)nc(N2CCCC2)n1`, for which the nuclei count amounted to 95.9% and the inhibition of aggregation is 5.8% (inactive).

As to `CCOC(=O)c1ccc(S(=O)(=O)Nc2cc(C(C)(C)C)no2)cc1`, the nuclei count was determined as 108% and the inhibition of aggregation was 5.8% (inactive).

As to `CCCCCCn1c(SCC(=O)OC)nc2c1c(=O)[nH]c(=O)n2C`, the nuclei count turned out to be 71.7% and the inhibition of aggregation is 25.4% (inactive).

On to `COc1ccc(CCNC(=O)CSCc2n[nH]c(=O)[nH]2)cc1OC`, for which the nuclei count was determined as 99.5% and the inhibition of aggregation is -15.4% (inactive).

`COc1ccc(-c2nc3c(c(SCC(=O)N4CCOCC4)n2)COC(C)(C)C3)cc1`: the inhibition of aggregation is -8.2% (inactive) and the nuclei count was found to be 100%.

Regarding `CN1CCN(CC(=O)N2c3ccccc3C(C)(c3ccccc3)CC2(C)C)CC1` (stereo not given), the nuclei count was 74.1% and the inhibition of aggregation was -16.5% (inactive).

As for `CCN(CC)CCOc1cccc(C(C)C)c1`, the inhibition of aggregation was -2.7% (inactive) and the nuclei count worked out at 104%.

As to `O=C(CN1C(=O)CC(c2ccco2)Sc2ccccc21)Nc1ccccc1F` (stereo not given), the nuclei count was determined as 111% and the inhibition of aggregation is -3.5% (inactive).

Regarding `COCCN(CC(=O)NCc1ccccc1)C(=O)CCC(=O)Nc1ccccn1`, the inhibition of aggregation was 6.3% (inactive) and the nuclei count turned out to be 86%.

For the molecule `CCCCc1cc(=O)oc2cc(OCC(=O)N(CC)CC)c(Cl)cc12`, the nuclei count was 102% and the inhibition of aggregation is -3.9% (inactive).

`CC(=O)Nc1cccc(NC(=O)c2oc3ccccc3c2C)c1`: the nuclei count worked out at 98.8% and the inhibition of aggregation is 0.5% (inactive).

As to `CCN(CC)CCCn1c(=S)[nH]c2cc(Cl)ccc2c1=O`, the nuclei count worked out at 100% and the inhibition of aggregation is 7.4% (inactive).

As to `CCn1c(SCC(=O)c2ccc(OC)cc2)nnc1C(C)NC(=O)c1ccc(OC)cc1` (stereo not given), the nuclei count is 96.2% and the inhibition of aggregation is 2.6% (inactive).

Turning to `CCCCOC(=O)CN1C(=O)c2ccc(C(=O)OCCCC)cc2C1=O`, the nuclei count was 36.7% and the inhibition of aggregation is -4.5% (inactive).

As for `CC(C)CCNC(=O)C(c1cccs1)N(CC1CCCO1)C(=O)Cn1nnc2ccccc21` (stereo not given), the inhibition of aggregation is 3.2% (inactive) and the nuclei count turned out to be 85.4%.

Consider `O=C(CNC(=O)c1ccccc1C(=O)O)c1ccccc1`, for which the nuclei count was 105% and the inhibition of aggregation is 9.6% (inactive).

As for `CS(=O)(=O)N1CCCC(C(=O)N2CCOCC2)C1` (stereo not given), the inhibition of aggregation was 9.8% (inactive) and the nuclei count is 92%.

In the case of `Cc1ccc(NC(=O)C2CCCN2S(=O)(=O)c2cccc3cccnc23)cc1F` (stereo not given), the inhibition of aggregation was 3.5% (inactive) and the nuclei count is 71.6%.

For `Cc1cc(C(=O)NCCCN2CCOCC2)n(-c2ccccc2)n1`, the nuclei count amounted to 92.5% and the inhibition of aggregation was -11.9% (inactive).

As for `CCc1nn(CC(=O)N2CCN(Cc3ccc4c(c3)OCO4)CC2)c(=O)c2cc3occc3n12`, the inhibition of aggregation is -11.1% (inactive) and the nuclei count turned out to be 90.2%.

In the case of `Cc1ccc2c(c1)nnn2C1CCN(C(=O)NC23CC4CC(CC(C4)C2)C3)CC1`, the nuclei count is 122% and the inhibition of aggregation is 11.5% (inactive).

For `CCN(CC)CCOC(=O)c1c(C)oc2ccc(O)cc12`, the nuclei count came out at 74.1% and the inhibition of aggregation was -8.4% (inactive).

Consider `Cc1onc(-c2ccccc2Cl)c1C(=O)NCc1cccnc1`, for which the nuclei count was 97.9% and the inhibition of aggregation is 8.2% (inactive).

Regarding `COc1cccc(NC(=O)c2ccco2)c1`, the inhibition of aggregation is 7% (inactive) and the nuclei count is 93.3%.
